This is part of a sample that, as a whole, favours compounds with a hit. Of some 83,000 tested, about 20% had one in any assay.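 Cell lines were cultured in 96-well plates, exposed to a single compound concentration, and assessed for percent growth 48 hours later.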 A number with no mark means an inactive call. Activity calls are given as the source filed them. The calls were made as follows: active = growth percent below 10; inactive = the rest.
Legend:
Experiment in all cases: NCI-60 one-dose screen, 48 h (100 = growth as untreated, 0 = no growth, -100 = all killed)
Conditions in all cases: 10 µM unless noted
NCI-H23 lung = test system: NCI-H23 lung
NCI-H226 lung = test system: NCI-H226 lung
NCI-H322M lung = test system: NCI-H322M lung
HOP-62 NSCLC = test system: HOP-62 NSCLC
NCI-H460 lung = test system: NCI-H460 lung
A549/ATCC NSCLC = test system: A549/ATCC NSCLC
786-0 renal = test system: 786-0 renal
COLO 205 colon = test system: COLO 205 colon

| SMILES | growth (NCI-H23 lung) | growth (NCI-H226 lung) | growth (NCI-H322M lung) | growth (HOP-62 NSCLC) | growth (NCI-H460 lung) | growth (A549/ATCC NSCLC) | growth (786-0 renal) | growth (COLO 205 colon) |
| --- | --- | --- | --- | --- | --- | --- | --- | --- |
| COC(=O)c1cc(=O)nc(N/N=C/c2ccccc2O)s1 | 89% | 101% | 67.2% | 90.7% | 94.5% | 94.4% | 95.1% | 93% |
| CC(=O)O.[In] | 103% | 101% | 97.6% | 106% | 111% | 99.6% | 101% | 112% |
| CC1(C)N=C(N)N=C(N)N1c1cccc(CCCCOc2ccccc2)c1 | 24% | 43.4% | 35.6% | 11.4% | 4.82% (active) | 11.2% | 21.8% | 29.3% |
| CCCCCCCCCCCCCCCCCC(=O)Nc1ccc(O)cc1 | 98.7% | 102% | 97% | 91.4% | 100% | – | 79% | 93% |
| O=Nc1ccc(O)c2ccccc12 | -9.22% (active) | 101% | 106% | 38.4% | 96.7% | 41.6% | 77.7% | 21.9% |
| COC(=O)C(Cc1cnc[nH]1)N1CC(=O)N2[C@@H](c3ccccc3)SC[C@H]2C1=O (stereo not given in full) | 100% | 143% | 112% | 114% | 109% | 96.4% | 107% | 124% |
| O=P(OCCCl)(OCCCl)C(O)c1ccccc1Cl (stereo not given) | 106% | 100% | 97% | 96.2% | 115% | 111% | 110% | 101% |
| COc1cc(/C(=C2/O[C@@H]([C@H]3COC(C)(C)O3)[C@H]3OC(C)(C)O[C@@H]23)c2ccc3c(c2)OCO3)cc(OC)c1OC | 54% | 102% | 85.3% | 63.5% | 57.3% | -14% (active) | -6.92% (active) | 108% |
| CCOC(=O)C(C)C(C)(O)c1ccccc1 (stereo not given) | 98.5% | 94.1% | 93.2% | 109% | 103% | – | 94.1% | 112% |
| CCn1cnc(C[C@H](NC(=O)[C@@H](NC(=O)Nc2cc(C(F)(F)F)cc(C(F)(F)F)c2)C(C)C)C(=O)OC)c1 | -78.8% [100 µM] (active) | -55.6% [100 µM] (active) | -95.9% [100 µM] (active) | -97.9% [100 µM] (active) | -43.2% [100 µM] (active) | -71.4% [100 µM] (active) | -87.5% [100 µM] (active) | -94.1% [100 µM] (active) |
| CCn1cnc(C[C@H](NC(=O)[C@@H](NC(=O)Nc2cc(C(F)(F)F)cc(C(F)(F)F)c2)C(C)(C)C)C(=O)OC)c1 | -84.2% [100 µM] (active) | -49.5% [100 µM] (active) | -96.3% [100 µM] (active) | -95.5% [100 µM] (active) | -57.2% [100 µM] (active) | -80.1% [100 µM] (active) | -83.9% [100 µM] (active) | -80% [100 µM] (active) |
| O=C(CBr)OCc1ccc([N+](=O)[O-])o1 | 97.2% | 104% | 132% | 96.8% | 91.6% | 100% | – | 100% |
| CC[C@@H](C)/C=C(C)/C=C/C(=O)c1c(O)c(-c2ccc(OC(=O)[C@@]34CC[C@@](C)(C(=O)O3)C4(C)C)cc2)cn(O)c1=O | 21.8% | 36.8% | -4.05% (active) | 21% | -7.48% (active) | 43.6% | -31.8% (active) | 112% |
| CCOC(=O)/C(C#N)=C(/CC)OCC | 110% | 102% | 92.2% | 104% | 110% | 104% | 103% | 113% |
| Br/C(=N\Nc1nn[nH]n1)c1ccccc1 | 98.9% | 90.6% | 96.3% | 98% | 105% | – | 92.2% | 104% |
| Nc1nc2cc(O)ccc2n2cc3c(F)cccc3c12 | 40.9% | 54.8% | 32.5% | 24.9% | 2.35% (active) | 22.6% | 27.6% | 55.1% |
| O=C(O)COc1ccc([N+](=O)[O-])cc1Cl | 108% | 108% | 99.8% | 90.5% | 108% | 100% | 98.7% | 110% |

| SMILES | growth (NCI-H23 lung) | growth (NCI-H226 lung) | growth (NCI-H322M lung) | growth (HOP-62 NSCLC) | growth (NCI-H460 lung) | growth (A549/ATCC NSCLC) | growth (786-0 renal) | growth (COLO 205 colon) |
| --- | --- | --- | --- | --- | --- | --- | --- | --- |
| COC(=O)C(N)CC(C)C (stereo not given) | 107% | 97.1% | 106% | 110% | 108% | 103% | 96.7% | 114% |
| CCCCCCCCC(=O)Nc1ccc(O)cc1 | 92.3% | 104% | 88.1% | 99.3% | 105% | – | 95.9% | 94.9% |
| OCCN1CCCN(CCCN2c3ccccc3Sc3ccc(C(F)(F)F)cc32)CC1 | 68.8% | 92.7% | 73.6% | 74.8% | 40.7% | – | 65.1% | -81.8% (active) |
| COc1ccc(Nc2c3ccccc3nc3ccccc23)cc1 | 36.1% | 6.97% (active) | 43.3% | 33.7% | 9.36% (active) | – | 43.6% | 20.1% |
| CCOC1=C(Cl)C(=O)C(OCC)=C(Cl)C1=O | 107% | 103% | 94.7% | 97.6% | 109% | 108% | 97.9% | 104% |
| COc1cc(-c2nn(-c3ccc(NC(=O)Nc4cc(C(F)(F)F)cc(C(F)(F)F)c4)cc3)cc2-c2ccncc2)ccc1Cl | 8.45% (active) | 18.4% | 6.93% (active) | 12.2% | -20.6% (active) | 12.1% | -41.4% (active) | -89.8% (active) |
| CCCCCCCCCCCCOC(=O)/C=C\C(=O)NC(N)=O | 110% | 96.8% | 111% | 101% | 93.2% | 81.6% | 89.9% | 111% |
| CC(C)C(=O)c1ccc(Cl)s1 | 103% | 93.2% | 91.5% | 98.1% | 105% | – | 102% | 109% |
| O=C(c1ccccc1)c1ccccc1-c1ccccc1 | 46.2% | 71.8% | 65.6% | 32.5% | 15.1% | 38.3% | 37.8% | 22.6% |
| C=CCNCCC#N | 113% | 92.9% | 115% | 105% | 111% | 99.2% | 102% | 116% |
| CC(O)CN(CCO)CCN(CCO)CC(C)O (stereo not given) | 111% | 99.3% | 103% | 110% | 109% | 102% | 94.6% | 115% |
| CCOC(=O)c1sc(NS(=O)(=O)c2ccccc2)nc1C | 109% | 106% | 122% | -99.5% (active) | 109% | 103% | 89.4% | 120% |
| CCCCCCCCCC(C)NC(=O)CCl (stereo not given) | 90% | 96.5% | 96.6% | 102% | 107% | – | 93.1% | 113% |
| COc1ccc(C(=O)NCCNc2nccc(-c3c(-c4ccc(F)cc4)nc4sccn34)n2)cc1 | 70.7% | 54.8% | 68.1% | 64.8% | 26.1% | 34% | 48.9% | 47% |
| C=C(C)C(C(=O)OCC)(C(=O)OCC)C(C)C | 114% | 109% | 111% | 108% | 106% | 96.5% | 103% | 117% |
| O=C(CCC(=O)N(CCO)CCO)N(CCO)CCO | 108% | 105% | 96% | 102% | 116% | 105% | 96.4% | 98.4% |

Reference: PubChem BioAssay (NCI)
